# Assay outcomes (PubChem)
# HSF1 activator: HSF-1 activators, primary screen, NIH3T3-HGL cells, MG132 stress, luminescence, single point. 300,000 compounds, 1.7% hits. NIH3T3-HGL HSF-1 luciferase reporter, 8 h; 100% = twice DMSO control signal. activation, % at 9 µM;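 active = mean replicate activation of at least 50% with a set share of replicates each reaching 50%; inconclusive = only one of those two conditions met; inactive = mean below 50% and too few replicates reaching it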;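 also: 0% = median of the neutral control wells and 100% = twice that signal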
# Wnt act: Wnt/beta-catenin pathway activators, primary screen, cell-based, plate reader, single point; Wnt/beta-catenin reporter cell assay, activator; activation, % at 9.35 µM; 300,000 compounds, 1.2% hits; in the data active = activation above about 30%, passing the limit was not always enough; inconclusive = no clear call, values can overlap the other calls;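 also: 0% = neutral control wells and 100% = positive control wells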
# MITF TRPM1 HTS: activators of MITF-driven TRPM1 promoter reporter, primary screen, cell-based, SK-MEL-5, luciferase, single point | AID 588334, 2011 | activation, % at 12.5 µM | SK-MEL-5 TRPM1-promoter luciferase, 24 h; % of positive control, neutral wells = 0 | 300,000 compounds, 0.75% hits;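 active = mean activation of at least 80% with every replicate also reaching 80%; inconclusive = mean reaches 80% but some replicate falls short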;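 also: 0% = neutral control wells and 100% = parthenolide positive control wells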
# HSF1 inhib: HSF1 inhibitors in luciferase reporter cells, primary screen, cell-based, NIH3T3, luminescence; activity change, negative = inhibition, % at 7.5 µM (by protocol); 300,000 compounds, 0.77% hits; NIH3T3-HGL HSE-luciferase, MG132-induced, luminescence 8 h; hits give low values;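 active = more than half of replicate wells show activity change below -50%, luminescence cut by over half; inconclusive = some wells, but at most half, below -50%; inactive = no replicate well below -50%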;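 also: luciferase reports HSF-1 transcriptional activity via heat shock element; 0% = median of DMSO wells and -100% = zero luminescence signal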
# esBAF inh: Bmi1 luciferase reporter increase in mESCs, primary screen, esBAF inhibitor project, mouse ES cells, Bmi1 luciferase knock-in, single point; 24 h; 100% = twice the neutral-well signal; reporter increase, % at 12.5 µM; 350,000 compounds, 2% hits; AID 602393, 2012; in the data active = activation above about 40%; inconclusive = no clear call, values can overlap the other calls;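 also: 0% = median of the plate's neutral control wells and 100% = double that signal; a rise in the Bmi1 reporter signal indicates esBAF inhibition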
# Active calls of the source: *; ? = inconclusive; . = no result shown; ! = repeats disagree. The list is not random: actives were taken first. Their share in the collection is about 3.8%.
SMILES,HSF1 activator,Wnt act,MITF TRPM1 HTS,HSF1 inhib,esBAF inh
CCC1(c2ccccc2)NC(=S)N(c2ccc(C)cc2)N1 (stereo unspecified),44.0,2.1,13.5,25.7,44.9*
O=C(Nc1ccc(N2CCN(C(=O)c3ccccc3)CC2)cc1)c1cccnc1,-14.8,-1.6,2.5,-0.1,-1.8
C[C@H](CO)N1C[C@H](C)[C@@H](CN(C)C(=O)c2ccc(F)cc2)Oc2ncc(-c3ccncc3)cc2C1=O,.,.,.,.,0.1
C=CCNC(=S)Nc1sc2c(c1C#N)CCCC2,-62.2,0.6,5.6,-54.5*,6.5
CC(=O)c1cccc(Nc2nc(-c3cccnc3)cs2)c1,31.4,16.8,.,19.6,54.2*
CC1CCN(c2ccc(NC(=O)c3ccc(Br)o3)cc2)CC1,53.2*,?,78.5,25.2,55.7*
Cc1ccc(Oc2nc3c(c(=O)n(C)c(=O)n3C)n2C)cc1C,-6.7,-2.1,22.6,-1.5,.
Cc1ccnc(NC(=O)Cc2ccc(-c3ccccc3)cc2)c1,77.7*,15.2,51.3,71.7,.
O=C1c2ccccc2C(Nc2ccc3c(c2)OCCO3)N1Cc1ccc2c(c1)OCO2 (stereo unspecified),-69.1,-5.2,.,-64.2*,-20.2
COc1cccc(-c2ccc3c(c2)[C@@H]2[C@@H](CCN2C(=O)Cc2ccncc2)[C@@H](CO)N3)c1,.,.,.,.,20.1
COc1cccc2c1OCC(C(=O)Nc1nccs1)=C2,44.4,?,119.5*,12.7,?
COc1cccc(C(=O)Nc2ccc3c(c2)C(=O)N(C)[C@@H]2CC[C@@H](CC(=O)NCC(F)(F)F)O[C@H]2CO3)c1,.,.,.,.,2.8
COc1ccc(C2=NN(C(=O)c3ccncc3)C(c3ccccc3O)C2)cc1 (stereo unspecified),11.8,2.3,20.9,3.6,19.6
Cc1ccc(S(=O)(=O)N(C)C[C@H]2Oc3ccc(N(C)C)cc3CC(=O)N([C@H](C)CO)C[C@H]2C)cc1,.,.,.,.,-1.4
C[C@@H]1CN([C@H](C)CO)C(=O)c2cc(NC(=O)CCN3CCOCC3)ccc2O[C@@H]1CN(C)Cc1ccc(C(=O)Nc2ccccc2N)cc1,.,.,.,.,-9.1
Cc1ccccc1C(=O)NCCOc1ccccc1Cl,69.6*,13.5,74.0,42.9,29.2
CN(C)C(=O)C[C@@H]1CC[C@@H]2[C@@H](COc3ccc(NC(=O)C4CCOCC4)cc3C(=O)N2C)O1,.,.,.,.,0.0
NC(=O)c1ccsc1NC(=O)COC(=O)c1c(F)cccc1Cl,.,21.5,66.8,.,112.4*
C[C@H](O)C#Cc1cnc2c(c1)C(=O)N([C@@H](C)CO)C[C@H](C)[C@@H](CN(C)C(=O)CC1CC1)O2,.,.,.,.,3.9
CO[C@H]1CN(C)C(=O)c2cc(NC(=O)c3ccccc3)ccc2OC[C@@H](C)N(C(=O)CN(C)C)C[C@H]1C,.,.,.,.,0.0
COc1cc(OC)c2c(=O)cc(-c3cccnc3)oc2c1,35.8,-0.2,13.1,8.9,1.1
CCC(Oc1ccccc1)C(=O)Nc1nc2ccccc2[nH]1 (stereo unspecified),19.5,6.6,41.2,10.5,52.9*
Cc1cc(Cl)ccc1OCC(=O)NCc1ccncc1,24.7,.,18.4,3.8,61.6*
CCCOc1ccc(-c2csc3nc[nH]c(=O)c23)cc1,35.0,37.9*,48.0,22.6,?
CN(C(=O)c1ccccc1)c1nc2ccccc2s1,65.0*,.,45.7,29.0,-75.0
SMILES,HSF1 activator,Wnt act,MITF TRPM1 HTS,HSF1 inhib,esBAF inh
CC(C)CCSc1nc2ccccc2[nH]1,64.5*,0.1,42.0,48.0,.
C[C@@H]1CN([C@H](C)CO)C(=O)c2cc(NC(=O)Cc3ccccc3)ccc2O[C@@H](C)CCCCO[C@H]1CN(C)Cc1ccc(Cl)c(Cl)c1,.,.,.,.,2.8
NC(=O)c1ccsc1NC(=O)c1cc(=O)c2ccccc2o1,.,22.2,129.5*,.,?
Cc1ccc2nc(-c3cccc(S(=O)(=O)N4CCCC4)c3)cn2c1,41.0,12.7,29.1,20.8,64.2*
Cc1ccccc1NC(=O)c1cc2ccccc2o1,44.2,17.8,49.8,25.4,46.8*
C[C@H](CO)N1C[C@H](C)[C@H](CN(C)Cc2ccc(C(F)(F)F)cc2)Oc2ccc(NC(=O)CCN3CCOCC3)cc2C1=O,.,.,.,.,2.5
Cc1ccc(NC(=O)c2cc3ccccc3o2)nc1,23.0,64.7*,27.6,17.9,.
O=C(O)CCC1(C(=O)O)OCCc2ccccc21 (stereo unspecified),-74.9,-1.6,9.5,-66.7*,-3.9
CCCC(=O)Nc1ccc2c(c1)C(=O)N(C)C[C@H](OC)[C@H](C)CN(C(=O)c1cccnc1)[C@@H](C)CO2,.,.,.,.,-3.9
CC(/C=N/NC(=O)c1ccco1)=C\c1ccccc1,55.1*,-1.6,43.8,35.2,-1.8
O=C(CCN1CCCCC1)N[C@@H]1CC[C@@H](CCNS(=O)(=O)c2ccc(Cl)cc2)O[C@H]1CO,.,.,.,.,3.5
Clc1ccc(OCc2nnc(-c3ccccc3Br)o2)c(Cl)c1,61.1*,19.3,105.9*,36.0,78.8*
Cc1noc(C)c1NC(=O)Nc1cccc2c1O[C@H](CN(C)Cc1ccc(-c3ccccc3)cc1)[C@@H](C)CN([C@@H](C)CO)C2=O,.,.,.,.,5.3
C[C@@H]1CN([C@H](C)CO)C(=O)c2cccc(NC(=O)Nc3ccc(C(F)(F)F)cc3)c2O[C@@H]1CN(C)C(=O)Nc1ccc(C(F)(F)F)cc1,.,.,.,.,-1.5
C[C@@H]1CN([C@H](C)CO)S(=O)(=O)c2ccc(Br)cc2O[C@@H]1CN(C)C(=O)CN(C)C,.,.,.,.,-1.1
Cc1cccc(-c2nnc(NC(=O)c3cccs3)s2)c1,-83.7,27.9,43.7,-79.7*,46.8*
Nc1ccc(N=Nc2ccccc2O)c(N)c1,-3.7,48.8*,.,-1.5,.
Cc1ccc(S(=O)(=O)N(C)C[C@@H]2OCCCC[C@H](C)Oc3ccc(NC(=O)CCC(F)(F)F)cc3C(=O)N([C@@H](C)CO)C[C@@H]2C)cc1,.,.,.,.,-1.0
COc1cccc(C(=O)Nc2ccc(NC(=O)C3CCCCC3)nc2)c1,22.8,-0.4,8.7,0.1,-4.6
O=C(NCc1ccccc1)C1=C[C@H](c2ccc(Br)cc2)C[C@H](OCCCCO)O1,-9.9,-2.4,-4.7,-0.6,-4.7
O=C1c2ccccc2NC(c2ccccc2)N1/N=C/c1ccccc1 (stereo unspecified),43.2,.,11.2,27.4,-33.3
COc1ccc(-c2c(C)nn3c(NC4CCCC4)cc(C)nc23)cc1OC,61.9*,0.7,-18.3,26.7,12.5
Cc1cc(C)cc(NC(=O)N2CCc3ccccc3C2)c1,7.3,12.3,75.1,7.6,44.7*
O=C(NCC[C@H]1CC[C@@H](NS(=O)(=O)Cc2ccccc2)[C@@H](CO)O1)C1CCCC1,.,.,.,.,3.5
COc1cccc(-n2c(SCC(=O)NCC3CCCO3)nc3c(c2=O)SCC3)c1 (stereo unspecified),-78.4,-0.2,4.1,-71.7*,.
c1ccc(-c2cc(N3CCCCC3)ncn2)cc1,10.2,-1.0,85.7*,9.5,44.4*
